This is a sample that favours compounds with a hit; in the whole collection about 10% have one here.
GLS inhibitor: blocks human kidney-isoform glutaminase activity | O94925 | GLS enzymatic activity, qHTS titration | Potency, µM (titrated, usually from 45.5 µM), for inactives: top-dose activity change, negative = inhibition, hits mostly inhibitors | 0.21% of 410,000 active | AID 624170; note: % is set by controls: 0 for no effect and ±100 for the full control effect
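Read-out is an Amplex red fluorescence increase coupled through glutamate oxidase and HRP, measured before and after 30 min room-temperature incubation. hKGA is in 45 mM KH2PO4 (pH 8.2) with 0.02% Tween-20; glutamine added as 1mM solution.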
BAZ2B block: blocks human BAZ2B; Potency, µM (doses to about 114 µM), inactives show at the top dose activity change, negative = inhibition, hits mostly inhibitors; 4.4% of 360,000 active; AlphaScreen BAZ2B-H3K14Ac peptide displacement; AID 504333; Q9UIF8; note: % is set by controls: 0 for no effect and ±100 for the full control effect; nearly all actives have a fitted effect of over 60% in size
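AlphaScreen displacement of biotin-H3(5-23)K14Ac peptide (50 nM final) from BAZ2B (50 nM final) in PBS pH 7.4, 0.01% Tween-20; complex preformed 30 min RT, then compounds (top 110 uM) 30 min RT, beads 20 min dark.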
HP1b binding inh: blocks HP1-beta chromodomain binding to methylated histone tails | 0.56% of 390,000 active | AlphaScreen HP1-beta / biotin-H3K9me3 peptide binding | Potency, µM (titrated, usually from 114 µM), for inactives: at the top dose activity change, negative = inhibition, hits mostly inhibitors | P83916 | AID 540317; note: nearly all actives have a fitted effect of over 70% in size
Target sequence (P83916 whole entry, looked up): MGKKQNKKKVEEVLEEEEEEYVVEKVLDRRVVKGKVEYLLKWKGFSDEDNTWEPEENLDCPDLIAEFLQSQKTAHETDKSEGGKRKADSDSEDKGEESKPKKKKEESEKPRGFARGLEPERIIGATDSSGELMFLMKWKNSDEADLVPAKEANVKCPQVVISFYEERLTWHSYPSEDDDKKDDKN
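AlphaScreen: HP1-beta (50 nM) preformed 30 min with biotin-H3(1-18)K9me3 peptide (50 nM) in PBS pH 7.4, 0.01% Tween-20. Compound added for 30 min at RT, then streptavidin donor/nickel chelate acceptor beads (10 ug/mL) for 30 min.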
G9a block: inhibitors of human histone lysine methyltransferase G9a; Q96KQ7; G9a H3K9 monomethylation, AlphaScreen, 2 h; Potency, µM (doses to about 102 µM), for the others: top-dose activity, negative = inhibition, actives largely listed as inhibitors; 8.8% of 350,000 active; AID 504332; note: % is set by controls: 0 for no effect and ±100 for the full control effect; nearly all actives have a fitted effect of over 75% in size
Target sequence (Q96KQ7 913-1193 limits assumed): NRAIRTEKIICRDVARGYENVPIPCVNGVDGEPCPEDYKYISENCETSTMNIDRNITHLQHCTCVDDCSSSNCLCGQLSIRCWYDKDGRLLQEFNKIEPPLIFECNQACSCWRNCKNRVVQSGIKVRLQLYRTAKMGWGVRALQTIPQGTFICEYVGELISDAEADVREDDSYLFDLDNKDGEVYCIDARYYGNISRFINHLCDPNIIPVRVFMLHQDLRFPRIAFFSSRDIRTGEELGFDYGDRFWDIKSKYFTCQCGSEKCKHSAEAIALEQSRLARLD
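AlphaScreen read-out: biotin-H3K9 peptide (500 nM) methylation by 20 nM enzyme with 20 uM SAM, 2 h at room temperature after 15 min compound preincubation; anti-monomethyl H3K9 antibody plus donor/acceptor beads, 10 min dark.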
JMJD2A Tudor: blocks the human JMJD2A Tudor domain; O75164; AlphaScreen JMJD2A-Tudor / H3K4me3 peptide binding; Potency, µM (highest dose often 114 µM), for inactives: top-dose activity change, negative = inhibition, actives largely listed as inhibitors; 4.4% of 390,000 active; AID 504339; note: % is set by controls: 0 for no effect and ±100 for the full control effect; nearly all actives have a fitted effect of over 50% in size
Active calls of the source: *; ? = inconclusive; / = no result given; [ ] = another dose, or the depositor's remark. Calls come from the whole dose curve; as a rule, active = well fitted curve in the direction sought with a large enough effect; inconclusive = small, poorly fitted or top-dose-only effect, or another doubt; inactive = no such curve, though single readings can be large; an effect the other way counts as inactive or inconclusive. Potency is the fitted concentration of half-maximal effect.

SMILES	GLS inhibitor	BAZ2B block	HP1b binding inh	G9a block	JMJD2A Tudor
Cc1cc(C)c2c(N)c(C(=O)NC3CCCC3)sc2n1	-18.9%	-2.1%	44.0%	35.5µM*	-8.1%
O=c1c(CCc2ccccc2)nc2cncnc2n1Cc1ccccc1	/	/	/	3.8%[0.501 µM]	/
O=C(c1cc(C2CC2)nn1-c1ccccc1)N1CCN(c2ccc(O)cc2)CC1	12.9%	?	70.8µM*	2.82µM*	31.6µM*
Cn1cc(CCNC(=O)CC2C(=O)NCCN2CC(c2ccccc2)c2ccccc2)cn1 (centres undefined)	-2.1%	-7.4%	56.7%	12.6µM*	-35.1%
O=C(COC(=O)c1cc(Cl)ccc1[N+](=O)[O-])NC1CC1	-9.4%	/	21.7%	/	-11.5%
CC(C(=O)OCC(=O)c1ccccc1)N1C(=O)c2ccccc2C1=O (centres undefined)	-18.4%	0.2%	-8.6%	0.1%	-9.1%
O=C1NCC2(CCN(CCc3ccccc3)CC2)O1	7.6%	-0.5%	30.5%	19.0%[12.7 µM]	-14.4%
Cc1cc(Cl)c(OCCCn2cncn2)c(Br)c1	-4.3%	-0.2%	59.7%	8.9%[12.7 µM]	-10.1%
C(=C\c1ccccc1)/C=N/N1CCN(Cc2ccccc2)CC1	-7.1%	35.5µM*	?	44.7µM*	50.1µM*
Cc1ccc(S(=O)(=O)N2[C@@H](c3ccc(Cl)cc3)C(C(=O)O)=CC[C@H]2c2ccc3c(c2)OCO3)cc1	10.5%	2.5%	27.5%	23.9%[2.33 µM]	-15.9%
CCOC(=O)C(C)Sc1nc2c(c(=O)[nH]c(=O)n2C)n1Cc1ccc(Cl)cc1 (centres undefined)	?	-1.7%	-24.1%	11.2µM*	-16.9%
CC(C)(C)OC(=O)N1CCC(c2c(C(=O)NC3CCCCC3)cnn2-c2cccc(Cl)c2)CC1	-11.7%	4.5%[57.1 µM]	-7.3%	-10.8%[59 µM]	-32.4%
O=C(Nc1ccccc1)O/N=C/c1ccncc1	21.5%	-0.9%	11.1%	6.8%[0.501 µM]	5.4%
Fc1cccc2sc(N3CCCC3)nc12	3.5%	9.7%	28.5%	-5.8%[59 µM]	-7.3%
Cc1ccc(SCC(=O)n2nc(C)cc2C)cc1	-9.8%	-4.2%	19.9%	-2.1%[59 µM]	-15.2%
CC(C)Oc1ccccc1/C=N/Nc1ccccc1[N+](=O)[O-]	8.7%	5.62µM*	?	3.55µM*	14.1µM*
Cc1ccc(S(=O)(=O)N2CCC(n3nnc4cc(C)ccc43)CC2)cc1	-0.6%	-6.3%	21.6%	6.8%[59 µM]	-14.1%
CCc1cccc2c(C(=O)CSc3nnc(-c4ccncc4)n3C)c[nH]c12	-5.6%	-32.9%	31.6%	31.6µM*	-9.1%
Cc1ncoc1C(=O)N1CCc2c([nH]c3ccccc23)C1C(C)(C)C (centres undefined)	4.1%	-28.2%	19.1%	?	-21.6%
CCC(=O)c1ccc(OCc2ccccc2)c(OC)c1	-3.4%	11.4%	67.9%	16.4%[59 µM]	44.5%
O=C(NN1C(=O)c2ccccc2NC12CCCCC2)c1ccccc1	-2.7%	-24.5%	35.6%	-7.4%[59 µM]	-4.8%
CCOC(=O)c1cc(S(=O)(=O)Nc2cc(C)c(Cl)cc2OC)[nH]n1	30.7%	-34.2%	1.3%[57 µM]	14.1µM*	?
O=C(CSc1nccn1-c1ccccc1)NCc1ccc(F)cc1	-5.1%	-20.9%	15.9%	-38.0%	-8.8%
CN(Cc1ccccc1)S(=O)(=O)c1ccc(NC(=S)NC(=O)C(C)(C)C)cc1	-7.9%	-33.5%	17.7%	3.16µM*	-20.6%
Cc1cc(NC(=O)c2cccn2-c2nnc(N3CCCCC3)s2)ccc1Br	3.1%	70.8µM*	8.1%	-24.1%[59 µM]	?
SMILES	GLS inhibitor	BAZ2B block	HP1b binding inh	G9a block	JMJD2A Tudor
CCN1CCN(c2ccc(S(=O)(=O)N3CCCCC3)cc2NC(=O)c2cc3ccccc3o2)CC1	4.3%	-20.2%	-26.7%	35.5µM*	?
Cc1nc2cc(NCc3ccccc3O)ccc2n1Cc1ccccc1	-28.9%	20µM*	?	/	31.6µM*
COc1ccccc1/C=C1\CCCC2=C1Nc1nnnn1C2c1ccccc1OC (centres undefined)	4.5%	?	7.0%	10µM*	?
CC(=O)OCC1OC(n2cc(F)c(=O)[nH]c2=O)C(OC(C)=O)C1OC(C)=O (centres undefined)	-0.5%	/	22.4%	/	-15.7%
COc1ccc(CCn2c(=N)c(C(=O)N3CCN(C)CC3)cc3c(=O)n4ccccc4nc32)cc1	1.8%	-9.0%	7.2%	39.8µM*	-22.9%
CCOC(=O)c1[nH]c2ccc(OC)cc2c1NC(=S)N1CCN(C(=O)OCC)CC1	8.0%	2.6%	35.9%	-38.2%	-14.1%
O=C(O)c1cccc(NC(=S)N/N=C/c2ccccc2OCc2cccc(Br)c2)c1	26.4%	44.7µM*	?	44.7µM*	50.1µM*
COC(=O)C1=C(NC(=O)c2ccccc2C)CCS1	-6.8%	-3.8%	1.7%	-34.0%	79.4µM*
CCCc1cc(C(=O)Nc2ccc(C(=O)c3ccccc3)cc2)n(C)n1	-6.0%	3.7%	66.4%	23.2%	9.6%
Cc1ccc(C(=O)O)cc1NC(=S)NC(=O)c1ccc(-c2ccccc2)cc1	0.0%	-32.5%	?	14.1µM*	?
Cc1ccc(NC(=O)CN2C(=O)S/C(=C\c3ccc(-c4cccc(C(=O)O)c4C)o3)C2=O)cc1	/	25.1µM*	/	11.2µM*	/
CCOCCCNc1ncnc2c1cnn2-c1ccc(C)c(C)c1	0.5%	12.9%	41.3%	0.1%[59 µM]	4.6%
O=C1N(Cc2ccccc2)CC2(Br)COCOC12O (centres undefined)	-4.6%	/	7.08µM*	/	3.55µM*
O=c1ccn2c(n1)SC(c1ccccc1)C2 (centres undefined)	-2.3%	/	/	/	/
CC(C)N1C(=O)CC2(CC[N+](C)(CCOC(=O)C(c3ccccc3)c3ccccc3)CC2)C1=O (centres undefined)	2.2%	44.7µM*	25.5%	?	-7.4%
COc1ccc(-c2ncc3ccccn23)cc1OC	3.3%	31.6µM*	?	14.1µM*	3.55µM*
CC12CCCCC1N(O)C(=O)C(=O)N2O (centres undefined)	-9.3%	?	4.5%	?	79.4µM*
CC(C)CSC1=NSC2=NC(=O)/C(=C\c3coc4ccccc4c3=O)C(=N)N12	9.4%	79.4µM*	19.2%	79.4µM*	-24.3%
Cc1[nH]n(-c2ccccc2)c(=O)c1N=Nc1ccc(C#N)cc1	-4.3%	-1.5%	15.2%	23.1%	-23.5%
O=S(=O)(N/N=C\c1ccc(-c2ccccc2Cl)o1)c1ccccc1	-4.9%	?	?	7.94µM*	-35.6%
CCCOc1ccc(C(=O)Nc2sc3c(c2C(=O)OCC)CCCCC3)cc1	-5.7%	4.8%	38.3%	5.4%[59 µM]	16.0%
Cc1cc2c(=Cc3ccc(N(C)C)cc3)c3ccccc3n2[n+]1C	-9.9%	/	31.6µM*	/	44.7µM*
NC(=O)NCC1CC1	-0.1%	-4.5%	23.9%	-2.5%[59 µM]	-5.6%
COc1ccc(OCC(=O)OCC(=O)NC2CCCCC2C)cc1 (centres undefined)	0.9%	0.8%	50.7%	25.6%[12.7 µM]	-2.0%
COc1ccccc1OCc1nc(C#N)c(NCCCn2ccnc2)o1	19.7%	?	43.7%	?	-24.1%

Assay outcomes as filed in PubChem BioAssay.
